Drawing on PubChem BioAssay (NCI), this text covers growth for eight compounds.

Test in all cases: NCI-60 one-dose screen, 48 h (100 = growth as untreated, 0 = no growth, -100 = all killed)
What all share (details): 10 µM

Experiment [1] concerns SK-MEL-2 melanoma.
Experiment [2] concerns EKVX NSCLC.
In experiment [3] the test system is SN12C renal.
For experiment [4], the system named is UO-31 renal.
In experiment [5] the test system is ACHN renal.
Experiment [6] relates to CAKI-1 renal.
Experiment [7] deals with A498 renal.
For experiment [8], the system named is CCRF-CEM leukemia.
The test system of experiment [9] is MOLT-4 leukemia.
Experiment [10] relates to SR leukemia.
The test system of experiment [11] is RPMI-8226 leukemia.
The test system of experiment [12] is OVCAR-8 ovarian.
Experiment [13] relates to OVCAR-5 ovarian.
The test system of experiment [14] is OVCAR-4 ovarian.
Experiment [15] deals with SK-OV-3 ovarian.
Experiment [16] deals with IGROV1 ovarian.
The subject of experiment [17] is OVCAR-3 ovarian.
Experiment [18] deals with HS 578T breast.
Experiment [19] has as its system NCI/ADR-RES ovarian.
Experiment [20] relates to TK-10 renal.

The panel holds about 83,000 compounds, 20% with a hit somewhere; the sample as a whole holds those more often.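 Interpretation: 100, growth as untreated; towards 0, rising growth inhibition; 0, no net growth; 0 to -100, cell death. Compounds scoring below 10 were considered active.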 A number with no mark means an inactive call. The source made the active and inactive calls.

As for `COc1cccc(C2C(C#N)=C(N)Oc3cc(N)ccc32)c1` (configuration not stated), the growth in experiment [1] is 24.5%; in [2], 55.7%; in experiment [3] it was 36.3%; in experiment [4], 49.7%; in experiment [5] it was 55.4%; in experiment [6], 31.9%. The growth in experiment [7] is 1.48% (active); in [8], 11.4%; in experiment [9], 28.9%; in experiment [10], 14.4%; in experiment [11] it was 19.6%; in [12] it was 30.7%. Also, the growth is 40.6% in experiment [13]; 43.8% in [14]; 48.9% in [15]; 32.4% in experiment [16]; -26.5% (active) in experiment [17]; 22.1% in experiment [18]. Besides, in experiment [19], the growth is -7.69% (active).
On to `Cc1ccc(C2NC(=S)N3C(c4ccc(C)cc4)NC(=S)N23)cc1` (configuration not stated), for which the growth in experiment [1] is -32.9% (active); in [2], 43.1%; in experiment [3], 52.5%; in experiment [4] it was 12.7%; in [5] it was 63.4%; in experiment [8] it was 12.3%. In addition, the growth in experiment [9] is 24.8%; in experiment [11], 6.55% (active); in experiment [12], 35.7%; in [13], 81.6%; in [14], 117%; in experiment [15], 49%. Besides, the growth is -20% (active) in [17], 26.4% in experiment [18] and 19% in [19].
Consider `COc1ccc(-c2n[nH]nc2-c2cc(OC)c3c(c2OC)OCO3)cc1`, for which the growth in [1] was 1.83% (active); in experiment [2], 48.3%; in experiment [3], 33.5%; in experiment [4] it was 51.1%; in experiment [5], 54.9%; in [6] it was 27.2%. The growth is 14.9% in experiment [7]; 17.8% in experiment [8]; 24.2% in experiment [9]; 10.8% in experiment [10]; 25.1% in experiment [11]; 43% in experiment [12]. In addition, the growth was 44.2% in experiment [13]; 51.8% in experiment [14]; 52.7% in [15]; -11.5% (active) in experiment [17]; -5.63% (active) in experiment [18]; 2.06% (active) in experiment [19].
On to `CC(C)N(CCOc1ccc(-c2nc3sccn3c2-c2ccnc(S(C)(=O)=O)n2)cc1)C(C)C`, for which the growth in experiment [1] was 106%; in experiment [2] it was 87.6%; in experiment [3], 87.8%; in experiment [4], 70%; in experiment [5] it was 101%; in [6] it was 84.2%. The growth is 76.4% in [8]; 52.4% in experiment [9]; 74.4% in [10]; 71.2% in experiment [11]; 90.6% in experiment [12]; 104% in experiment [13]. The growth in experiment [14] is 72%; in [15], 90.3%; in [17], 72.8%; in [18] it was 76.6%; in experiment [19] it was 89.2%.
As to `O=C(Nc1ccc(NS(=O)(=O)c2ccc(F)cc2)cc1)C12CC3CC(CC(C3)C1)C2`, the growth was 107% in experiment [1]; 74.4% in experiment [2]; 92.6% in experiment [3]; 96.7% in [20]; 102% in experiment [5]; 86% in [6]. Further, the growth in experiment [7] was 90.8%; in experiment [8] it was 84.2%; in experiment [9], 77.7%; in experiment [10] it was 75.5%; in experiment [11], 89.3%; in experiment [12], 94.7%. For the same compound, the growth in experiment [13] is 97.1%; in [14], 99%; in [15] it was 92.5%; in experiment [16], 102%; in experiment [17], 98.6%; in [18], 94.4%. The growth in experiment [19] was 85.5%.
Take `O=C(N/N=C/c1c(Cl)cccc1Cl)c1ccccc1Nc1cccc(C(F)(F)F)c1`: the growth in experiment [1] is 71.4%; in experiment [2], 89.8%; in [3], 92.6%; in experiment [4], 93.7%; in experiment [5], 102%; in experiment [6], 95.5%. Besides, the growth is 73.1% in experiment [8]; 77.9% in experiment [9]; 70.8% in experiment [10]; 82.5% in experiment [11]; 103% in experiment [12]; 105% in experiment [13]. The growth in experiment [14] is 99.1%; in experiment [15], 107%; in experiment [16] it was 74.9%; in experiment [17] it was 104%; in experiment [18], 85%; in experiment [19], 100%.
`CCOc1ccccc1/C=N\N=C\c1ccccc1O`: the growth in experiment [1] is 100%; in experiment [2], 91.5%; in [3], 93.5%; in [20], 121%; in experiment [5], 100%; in [6] it was 92.9%. Moreover, the growth in experiment [8] was 71.6%; in [9] it was 72.5%; in [10] it was 80.6%; in experiment [11], 100%; in [12], 107%; in experiment [13], 120%. The growth is 112% in experiment [14]; 95.7% in experiment [15]; 95.8% in experiment [16]; 88.9% in experiment [17]; 110% in experiment [18]; 99.9% in [19].
As to `CCOC(=O)c1cc(C(=O)c2ccc(F)cc2F)n2ccccc12`, the growth was 91.2% in [1]; 99.7% in experiment [2]; 95.9% in experiment [3]; 115% in [20]; 97.1% in experiment [5]; 87.9% in [7]. Further, the growth is 84.7% in experiment [8]; 87% in [9]; 73% in experiment [10]; 77.6% in experiment [11]; 88% in experiment [12]; 99.7% in [13]. Besides, the growth in [14] is 97.8%; in experiment [15] it was 88.7%; in [16], 82.3%; in [17] it was 103%; in [18], 93.2%; in experiment [19], 88.5%.
